# Results as given in ChEMBL document CHEMBL1961873, “Compounds: GSK PKIS; Assays: Nanosyn kinase panel” (2012).
# Columns and labels:
# [1] = target: T1, Inhibitor of nuclear factor kappa-B kinase subunit epsilon (Homo sapiens) (UniProt Q14164); details: at 1 µM;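 also: reported values are averaged percent inhibition figures against human IKKε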
# T1 sequence (whole entry): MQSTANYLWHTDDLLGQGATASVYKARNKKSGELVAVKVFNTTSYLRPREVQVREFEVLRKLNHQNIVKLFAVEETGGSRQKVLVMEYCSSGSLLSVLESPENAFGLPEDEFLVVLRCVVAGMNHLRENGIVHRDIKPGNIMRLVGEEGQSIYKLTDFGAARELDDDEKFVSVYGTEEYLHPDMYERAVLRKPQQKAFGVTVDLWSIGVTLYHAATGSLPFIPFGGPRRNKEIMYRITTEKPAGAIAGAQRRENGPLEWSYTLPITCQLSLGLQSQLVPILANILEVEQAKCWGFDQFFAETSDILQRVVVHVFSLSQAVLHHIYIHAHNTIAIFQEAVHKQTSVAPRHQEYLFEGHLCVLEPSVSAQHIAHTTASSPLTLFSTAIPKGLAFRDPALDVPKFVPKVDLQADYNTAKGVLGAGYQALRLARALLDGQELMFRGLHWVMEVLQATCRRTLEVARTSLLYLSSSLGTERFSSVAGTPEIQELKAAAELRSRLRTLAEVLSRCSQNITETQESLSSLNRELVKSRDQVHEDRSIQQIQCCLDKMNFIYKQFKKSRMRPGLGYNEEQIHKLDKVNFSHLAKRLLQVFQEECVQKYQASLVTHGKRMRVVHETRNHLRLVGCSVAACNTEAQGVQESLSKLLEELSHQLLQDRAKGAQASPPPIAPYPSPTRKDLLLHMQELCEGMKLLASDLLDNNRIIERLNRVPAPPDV
# [2] = target: T2, Serine/threonine-protein kinase Nek1 (Homo sapiens) (UniProt Q96PY6); details: at 0.1 µM
# T2 sequence (whole entry): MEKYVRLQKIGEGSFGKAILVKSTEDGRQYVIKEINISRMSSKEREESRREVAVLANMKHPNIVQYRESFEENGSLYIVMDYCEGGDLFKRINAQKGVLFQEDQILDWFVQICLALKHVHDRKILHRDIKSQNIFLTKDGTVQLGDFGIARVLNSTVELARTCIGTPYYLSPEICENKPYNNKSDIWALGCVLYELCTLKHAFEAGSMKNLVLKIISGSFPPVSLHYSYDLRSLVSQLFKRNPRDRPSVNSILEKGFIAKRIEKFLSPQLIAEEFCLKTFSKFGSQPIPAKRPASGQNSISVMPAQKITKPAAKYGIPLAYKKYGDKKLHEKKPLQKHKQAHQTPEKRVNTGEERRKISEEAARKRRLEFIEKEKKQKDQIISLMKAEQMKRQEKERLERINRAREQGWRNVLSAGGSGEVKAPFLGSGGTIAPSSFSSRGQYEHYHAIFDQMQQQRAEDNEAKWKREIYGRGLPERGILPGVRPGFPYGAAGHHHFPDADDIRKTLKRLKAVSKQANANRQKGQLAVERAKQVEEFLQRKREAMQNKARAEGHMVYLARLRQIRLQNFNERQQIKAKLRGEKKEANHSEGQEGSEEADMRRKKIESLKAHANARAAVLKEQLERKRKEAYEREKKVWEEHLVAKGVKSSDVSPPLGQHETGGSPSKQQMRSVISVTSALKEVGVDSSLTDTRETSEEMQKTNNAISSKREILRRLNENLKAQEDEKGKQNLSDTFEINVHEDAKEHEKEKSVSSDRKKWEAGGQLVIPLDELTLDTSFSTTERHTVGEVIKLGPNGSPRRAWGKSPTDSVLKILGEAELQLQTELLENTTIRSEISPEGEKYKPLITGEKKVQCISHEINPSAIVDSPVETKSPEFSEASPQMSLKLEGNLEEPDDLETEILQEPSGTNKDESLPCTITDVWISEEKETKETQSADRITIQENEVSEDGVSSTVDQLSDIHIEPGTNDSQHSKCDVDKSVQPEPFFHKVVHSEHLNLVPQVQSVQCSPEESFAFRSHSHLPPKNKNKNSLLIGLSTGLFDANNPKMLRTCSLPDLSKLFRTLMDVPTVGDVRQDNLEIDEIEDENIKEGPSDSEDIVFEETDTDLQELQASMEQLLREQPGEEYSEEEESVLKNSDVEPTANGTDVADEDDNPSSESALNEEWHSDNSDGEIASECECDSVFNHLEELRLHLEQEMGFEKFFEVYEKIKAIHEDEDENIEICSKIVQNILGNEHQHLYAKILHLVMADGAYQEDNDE
# [3] = target: T2, Serine/threonine-protein kinase Nek1 (Homo sapiens); details: at 1 µM
# [4] = target: T3, Serine/threonine-protein kinase Nek2 (Homo sapiens) (UniProt P51955); details: at 0.1 µM
# T3 sequence (whole entry): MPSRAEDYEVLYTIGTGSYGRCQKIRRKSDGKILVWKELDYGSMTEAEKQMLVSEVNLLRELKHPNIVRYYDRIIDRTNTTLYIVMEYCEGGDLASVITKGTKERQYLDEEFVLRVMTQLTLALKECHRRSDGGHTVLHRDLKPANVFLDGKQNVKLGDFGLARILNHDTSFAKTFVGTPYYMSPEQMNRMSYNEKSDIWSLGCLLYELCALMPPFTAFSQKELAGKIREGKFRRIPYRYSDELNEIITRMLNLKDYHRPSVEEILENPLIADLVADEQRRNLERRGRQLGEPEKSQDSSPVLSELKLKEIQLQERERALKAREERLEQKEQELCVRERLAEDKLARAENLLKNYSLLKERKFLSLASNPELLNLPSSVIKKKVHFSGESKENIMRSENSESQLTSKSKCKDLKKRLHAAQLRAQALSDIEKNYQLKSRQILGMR
# [5] = target: T3, Serine/threonine-protein kinase Nek2 (Homo sapiens); details: at 1 µM
# [6] = target: Serine/threonine-protein kinase Nek6 (Homo sapiens) (UniProt Q9HC98); details: at 0.1 µM
# Serine/threonine-protein kinase Nek6 (Homo sapiens), sequence (Q9HC98 whole entry): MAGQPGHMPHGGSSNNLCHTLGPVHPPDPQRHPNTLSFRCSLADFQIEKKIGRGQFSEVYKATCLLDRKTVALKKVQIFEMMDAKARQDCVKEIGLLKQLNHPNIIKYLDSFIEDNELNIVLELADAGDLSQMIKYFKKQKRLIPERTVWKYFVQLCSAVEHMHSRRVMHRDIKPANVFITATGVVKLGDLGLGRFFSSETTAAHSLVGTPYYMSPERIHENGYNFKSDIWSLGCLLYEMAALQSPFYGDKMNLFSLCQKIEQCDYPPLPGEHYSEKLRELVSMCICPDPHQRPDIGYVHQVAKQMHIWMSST
# [7] = target: Serine/threonine-protein kinase Nek6 (Homo sapiens) (UniProt Q9HC98); details: at 1 µM
# [8] = target: Serine/threonine-protein kinase Nek7 (Homo sapiens) (UniProt Q8TDX7); details: at 0.1 µM
# Serine/threonine-protein kinase Nek7 (Homo sapiens), sequence (Q8TDX7 whole entry, looked up): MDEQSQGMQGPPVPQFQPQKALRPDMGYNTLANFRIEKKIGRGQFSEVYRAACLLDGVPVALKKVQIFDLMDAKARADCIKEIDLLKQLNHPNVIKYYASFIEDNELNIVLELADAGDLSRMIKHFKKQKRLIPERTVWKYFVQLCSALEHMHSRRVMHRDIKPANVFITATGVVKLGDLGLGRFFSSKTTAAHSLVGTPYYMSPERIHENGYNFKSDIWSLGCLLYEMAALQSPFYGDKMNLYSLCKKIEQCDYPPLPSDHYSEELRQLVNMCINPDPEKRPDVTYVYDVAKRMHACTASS
# [9] = target: Serine/threonine-protein kinase Nek7 (Homo sapiens) (UniProt Q8TDX7); details: at 1 µM
# [10] = target: T4, Serine/threonine-protein kinase Nek9 (Homo sapiens) (UniProt Q8TD19); details: at 0.1 µM;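 also: reported value is the mean percent inhibition of NEK9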
# T4 sequence (whole entry): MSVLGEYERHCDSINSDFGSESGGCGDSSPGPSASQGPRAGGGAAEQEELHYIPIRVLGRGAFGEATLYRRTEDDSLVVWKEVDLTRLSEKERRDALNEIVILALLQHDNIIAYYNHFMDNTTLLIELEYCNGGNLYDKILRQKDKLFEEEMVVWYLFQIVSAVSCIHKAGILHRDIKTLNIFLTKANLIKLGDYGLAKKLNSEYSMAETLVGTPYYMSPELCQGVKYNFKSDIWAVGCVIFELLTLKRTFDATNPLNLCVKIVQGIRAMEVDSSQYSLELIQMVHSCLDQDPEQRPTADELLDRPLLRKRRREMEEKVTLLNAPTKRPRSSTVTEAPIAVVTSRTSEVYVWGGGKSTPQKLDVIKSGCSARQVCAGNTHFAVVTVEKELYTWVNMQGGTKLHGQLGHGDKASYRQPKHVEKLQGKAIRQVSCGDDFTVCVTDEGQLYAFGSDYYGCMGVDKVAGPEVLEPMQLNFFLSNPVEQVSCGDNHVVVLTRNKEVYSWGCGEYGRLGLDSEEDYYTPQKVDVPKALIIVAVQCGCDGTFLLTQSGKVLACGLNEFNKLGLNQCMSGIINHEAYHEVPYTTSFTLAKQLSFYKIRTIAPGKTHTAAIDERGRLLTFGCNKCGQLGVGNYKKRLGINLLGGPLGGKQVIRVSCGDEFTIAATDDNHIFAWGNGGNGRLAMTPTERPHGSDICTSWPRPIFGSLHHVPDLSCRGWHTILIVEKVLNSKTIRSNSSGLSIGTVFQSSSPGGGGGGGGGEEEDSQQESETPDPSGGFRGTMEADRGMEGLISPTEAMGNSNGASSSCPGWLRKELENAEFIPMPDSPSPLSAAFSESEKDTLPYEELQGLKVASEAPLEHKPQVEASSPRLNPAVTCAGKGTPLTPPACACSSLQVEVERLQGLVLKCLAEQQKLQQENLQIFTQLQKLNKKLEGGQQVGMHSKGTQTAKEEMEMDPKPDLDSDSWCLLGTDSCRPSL
compound,measurement,setting,value
NCc1ccc(-n2c(-c3nonc3N)nc3cnccc32)cc1,inhibition,[1],11.4%
same,inhibition,[2],3.18%
same,inhibition,[3],3.48%
same,inhibition,[4],6.17%
same,inhibition,[5],7.8%
same,inhibition,[6],3.51%
same,inhibition,[7],3.42%
same,inhibition,[8],7.27%
same,inhibition,[9],7.6%
same,inhibition,[10],2.32%
